Common to all, as to format: functional
Test [1] concerns the target Solute carrier family 2, facilitated glucose transporter member 1 (Homo sapiens) (UniProt P11166). The test can be described thus: ST_JUDE_LEISH: Cytotoxicity at 2uM final concentration against transgenic Leishmania Mexicana promastigotes LmGLUT1 that are glucose transport deficient and complemented with the human glucose transporter GLUT1. Activity is measured by DNA content using SYBR green in vitro.

The target of test [2] is Hexose transporter 1 (Plasmodium falciparum) (UniProt O97467). Put plainly: ST_JUDE_LEISH: Cytotoxicity at 2uM final concentration against transgenic Leishmania Mexicana promastigotes LmPfHT that are glucose transport deficient and complemented with the Plasmodium falciparum hexose transporter. Activity is measured by DNA content using SYBR green in vitro.
In test [3] the target is Glucose transporter (Leishmania mexicana) (UniProt O61059). The test can be described thus: ST_JUDE_LEISH: Cytotoxicity at 2uM final concentration against transgenic Leishmania Mexicana promastigotes LmGT2 that are glucose transport deficient and complemented with the L. Mexicana glucose transporter 2. Activity is measured by DNA content using SYBR green in vitro.

Among the data in ChEMBL document CHEMBL3433997, “St. Jude Leishmania screening dataset” (2016) are inhibition values, retold here.

Usually inhibition stands for the drop in the measured response relative to a control, in per cent.

Solute carrier family 2, facilitated glucose transporter member 1 (Homo sapiens), sequence (P11166 whole entry): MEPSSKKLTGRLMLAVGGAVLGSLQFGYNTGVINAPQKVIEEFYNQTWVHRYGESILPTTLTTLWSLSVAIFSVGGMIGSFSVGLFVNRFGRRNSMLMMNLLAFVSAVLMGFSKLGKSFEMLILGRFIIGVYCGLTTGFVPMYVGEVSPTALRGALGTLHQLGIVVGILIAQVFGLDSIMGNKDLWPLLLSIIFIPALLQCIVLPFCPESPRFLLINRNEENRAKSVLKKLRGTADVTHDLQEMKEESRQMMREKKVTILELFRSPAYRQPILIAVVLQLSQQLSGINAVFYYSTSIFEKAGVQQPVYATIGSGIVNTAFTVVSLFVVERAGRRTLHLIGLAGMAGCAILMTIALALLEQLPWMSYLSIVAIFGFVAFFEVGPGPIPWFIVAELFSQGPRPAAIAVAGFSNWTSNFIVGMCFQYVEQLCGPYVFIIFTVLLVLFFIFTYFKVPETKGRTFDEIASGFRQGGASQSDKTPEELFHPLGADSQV

As for `Cc1ccc(C)c(CN2CCC(CNC(=O)c3cc4ccc5cccnc5c4[nH]3)CC2)c1`, the figures for the inhibition in test [1], in test [2] and in test [3] were 0.51%, -0.66% and -0.23%, respectively.
In the same order, the values of `CC(C)(C)c1ccc(CN2CCC(CNC(=O)c3cc(-c4ccccc4)nc4ccccc34)CC2)cc1` are -2.07%, 0.33% and -1.73%.
Take `CC(C)CNCc1ccc(-c2cccc(CNc3ccc4ncccc4c3)c2)cc1`: the figures for the inhibition in test [1], in test [2] and in test [3] were 4.79%, 3.71% and 2.69%, respectively.
For `CN(C)CCCNCc1ccc(-c2ccc(CNCCOc3ccccc3)cc2)cc1`, in that order: 2.4%, 4.11% and 2.46%.
Consider `Cc1cccc2nc(C(=O)Nc3nc(CN4CCC(C)CC4)cs3)cn12`, for which the inhibition is -0.22% in test [1], -1.59% in test [2] and 1.62% in test [3].
On to `CCCCCc1cc(O)c2c(c1)OC(C)(C)C=C2C1=CCN(Cc2ccsc2)CC1`, for which the inhibition in test [1] was found to be 2.33%; in test [2] it was 2.79%; in test [3], 2.52%.
For `Nc1nccc2ccc(-c3cccc(OCc4ccccc4)c3)cc12`, in that order: 1.85%, 2.5% and -2.03%.
In the same order, the values of `CN(CCN)Cc1ccc(-c2ccc(-c3nc4cc(C(F)(F)F)ccc4[nH]3)s2)cc1` are 15.1%, 14.8% and 11.4%.
For `FC(F)(F)c1cccc(CNCC2CCN(CC3CCCCC3)CC2)c1`, in that order: -0.93%, -0.13% and 0.34%.
Take `O=c1nc(NCCCNCc2cc3c(Cl)cc(Cl)cc3[nH]2)[nH]c2ccsc12`: the inhibition in test [1] amounted to 81.4%; in test [2], 96.7%; in test [3], 83.9%.
In the same order, the values of `O=C(/C=C/c1ccsc1)N1CCC(CCN2CCC(c3c[nH]c4ccccc34)CC2)CC1` are 2.34%, 3.57% and 6.24%.
For `Nc1nc(N)c2c(ccc3c2ccn3CCCF)n1`, in that order: 1.79%, 5.24% and 0.69%.
For `Cc1ccc(CNC(=O)[C@H](Cc2ccccc2)Nc2cc(C)nc(NCC3CCCCC3)n2)cc1`, the values for the inhibition in test [1], in test [2] and in test [3] were 3.25%, 4.57% and 0.14%, respectively.
For `OC(c1nnc(S)n1-c1ccccc1)C(O)c1nnc(S)n1-c1ccccc1` (stereo unspecified), in that order: 10.1%, 8.57% and 10%.
In the same order, the values of `CCCNCc1ccc(-c2ccc(CN(CC3CCCO3)C(=O)COc3ccccc3Cl)cc2)nc1` (stereo unspecified) are 4.33%, 4.73% and 2.71%.
On to `Cc1ccc(CN2CCCN(Cc3cccc(NC(=O)c4ccc(-c5ccccc5)cc4)c3)CC2)cc1C`, for which the values for the inhibition in test [1], in test [2] and in test [3] were 3.45%, 2.98% and 2.82%, respectively.
Take `Cc1ccc2sc(N(CCCn3ccnc3)C(=O)c3ccco3)nc2c1C`: the inhibition amounted to 0.64% in test [1], 2.76% in test [2] and 2.79% in test [3].
For `CCCCNCc1ccc(-c2nc(CN(Cc3ccc(Cl)c(Cl)c3)C(=O)CN(C)C)cs2)cc1`, in that order: 50.3%, 52.9% and 8.23%.
For `COc1ccc(C2CCN(CCCNC(=O)c3ccc(NC(=O)c4ccc(Cl)cc4)cc3)CC2)c(OC)c1`, in that order: 3.85%, 4.23% and 3.54%.
For `O=C(O)c1cccc2c(-c3ccncc3)cccc12`, in that order: 0.79%, 1.26% and 1.31%.
As to `N#Cc1cccc(NC(=O)Nc2cccc(OC3CCN(Cc4ccccc4)CC3)c2)c1`, the inhibition in test [1] was 0.82%; in test [2], 0.59%; in test [3] it was -0.29%.
Consider `COc1cc(C(F)(F)F)cc2[nH]c(CNCCCNc3nc4ccccc4[nH]3)cc12`, for which the inhibition turned out to be 4.4% in test [1], 6.5% in test [2] and 5.01% in test [3].
Turning to `CS(=O)(=O)Nc1ccc(-c2cnc3[nH]cc(-c4ccc(C(=O)O)cc4)c3c2)cc1`, the figures for the inhibition in test [1], in test [2] and in test [3] were 8.98%, 9.93% and 8.74%, respectively.
In the same order, the values of `CCCCCCCN1CCC(CC(=O)Nc2ccnc3ccc(OC)cc23)CC1` are 11.3%, 9.11% and 6.34%.
Regarding `Clc1ccc(-n2cnc3c(Nc4ccc(Oc5ccccc5)cc4)ncnc32)cc1Cl`, the inhibition in test [1] is 1.38%; in test [2], 1.39%; in test [3] it was -1.22%.
For the molecule `O=S(=O)(NCCN1CCCC1)c1cccc(-c2cccc(CNCCc3cccs3)c2)c1`, the values for the inhibition in test [1], in test [2] and in test [3] were 11.7%, 12% and 8.7%, respectively.
For `O=C(c1cccc(COc2ccc3c(c2)CCN(C2CCCC2)CC3)c1)N1CCN(c2ccncc2)CC1`, in that order: 8.85%, 5.59% and 7.88%.
In the case of `Cc1cccc2nc(-c3cccc(-c4ccc(NC(=O)C5CC(=O)Nc6ccccc65)cc4)c3)[nH]c12` (stereo unspecified), the inhibition was 2.47% in test [1], 3.87% in test [2] and 0.15% in test [3].
In the same order, the values of `CCCCCCCCc1c(C)nc(C)c(I)c1O` are -1.12%, 0.28% and -2.61%.
Consider `Cc1nnc(NC(=O)c2cn(-c3ccccc3)nc2-c2ccccc2C)o1`, for which the inhibition in test [1] came to 1.69%; in test [2], 2.78%; in test [3] it was 2%.
Turning to `CN1CCN(c2cc3c(cc2Cl)CCN3C(=O)Nc2ccc(NC(=O)c3ccc(C(F)(F)F)cc3)cc2)CC1`, the inhibition stood at 3.11% in test [1], 8.45% in test [2] and 1.98% in test [3].
As to `Cc1cc(C)c2ncc(C(=O)O)c(O)c2c1`, the inhibition came out at 2.75% in test [1], 3.7% in test [2] and 3.9% in test [3].
For `Cc1ccc(N2C(N)=NC(N)=NC2c2ccccc2)cc1` (stereo unspecified), in that order: 2.79%, 2.24% and 2.13%.
In the same order, the values of `Cc1nnsc1C(=O)Nc1cccc(-c2ccc(-c3nc4ccccc4[nH]3)cc2)c1` are 7.04%, 9.93% and 4.11%.
With `CC(C)(C)NCCN(Cc1ccc(-c2ccc(C(F)(F)F)cc2)cc1)C(=O)Cn1c(CCc2cccc(F)c2F)nc(=O)c2c1CCC2`, the inhibition in test [1] amounted to 6.13%; in test [2], 7.22%; in test [3], 7.29%.
As for `COc1ccc(-c2nc(NC(=O)CS(=O)(=O)c3ccc(C)cc3)sc2C)cc1`, the inhibition in test [1] was found to be 8.39%; in test [2], 6.4%; in test [3], 0.17%.
In the same order, the values of `O=C(Nc1cc(Cl)ccc1Cl)N[C@H]1CCN(CCCCCNC(=O)C2CC2c2ccc(Cl)c(Cl)c2)C1` (stereo partly specified) are 1.43%, 1.2% and 4.46%.
For `CCOc1cc(C)ccc1N1CCN(CCCCNC(=O)c2ccc(NC(=O)c3ccc(Cl)cc3)cc2)CC1`, in that order: 0.02%, -2.19% and -0.2%.
For `c1cc(COc2ccc(C3=NCCN3)cc2)nc(COc2ccc(C3=NCCN3)cc2)c1`, in that order: 4.95%, 5.66% and -0.59%.
For the molecule `CN(Cc1ccc(C#N)cc1)C1CCN(c2cc(NC(=O)c3cccc(F)c3)ccn2)CC1`, the inhibition in test [1] is -1.86%; in test [2], -1.81%; in test [3] it was 0.96%.
Consider `CCOc1cc(Cc2cnc(N)nc2N)cc(OCC)c1OCC`, for which the inhibition in test [1] turned out to be 4.33%; in test [2], 1.8%; in test [3] it was 9.33%.
In the same order, the values of `CCCCCN1C(=O)N(c2ccc(Cl)c(Cl)c2)C(N(O)C(=O)Nc2ccc(Cl)c(Cl)c2)C1(C)C` (stereo unspecified) are 4.79%, 4.73% and 2.87%.
In the case of `COc1ccc(NC(=O)/C=C/c2cc(F)cc(C(F)(F)F)c2)cc1OCCN(C(C)C)C(C)C`, the inhibition came to 9.32% in test [1], 9.92% in test [2] and 6.4% in test [3].
Regarding `CCc1ccc(Cc2cnc3nc(N)nc(N)c3c2C)cc1CC`, the results for the inhibition in test [1], in test [2] and in test [3] were -1.77%, 0.71% and 0.12%, respectively.
For `CCc1nc2nc(C)cc(Nc3cc(C)cc(C)c3)n2n1`, in that order: 3.06%, 2.04% and 3.36%.
Turning to `CCOC(=O)N1CCN(C(=O)Nc2ccc(Cl)cc2)CC1`, the inhibition in test [1] was found to be 1.34%; in test [2], 1%; in test [3], 0.32%.
For `Cc1ccc(O)cc1Nc1ccnc2ccc(-c3cccc(CN(C)C)c3)cc12`, in that order: 0.24%, -2.77% and 0.73%.
